From the supplement of paper PMC10681739 come the findings set out here.

Over roughly 2,700 sequences, “arbitrary fluorescence units” has its median near 4,100; the highest 2% begin near 54,000. What follows is part of a selection rich in the highest values, with near analogues and random picks from the rest.

This assay addresses T1, ETS1 (UniProt P14921).
T1 sequence: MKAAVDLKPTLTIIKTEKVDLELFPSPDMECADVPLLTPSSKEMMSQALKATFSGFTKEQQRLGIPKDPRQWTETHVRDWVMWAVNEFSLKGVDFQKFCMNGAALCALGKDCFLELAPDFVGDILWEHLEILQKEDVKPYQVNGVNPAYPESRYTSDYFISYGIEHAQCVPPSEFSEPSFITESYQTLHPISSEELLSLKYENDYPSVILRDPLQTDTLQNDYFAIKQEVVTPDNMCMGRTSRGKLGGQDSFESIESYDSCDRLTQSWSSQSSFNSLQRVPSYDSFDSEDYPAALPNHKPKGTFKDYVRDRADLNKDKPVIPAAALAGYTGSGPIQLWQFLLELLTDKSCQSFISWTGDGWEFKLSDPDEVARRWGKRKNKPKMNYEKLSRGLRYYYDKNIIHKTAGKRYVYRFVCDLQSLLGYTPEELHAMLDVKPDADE
The assay is described as follows: ETS1 binding intensity (PBM fluorescence) (arbitrary fluorescence units); higher = stronger binding. The conditions noted are these: ETS1 concentration 10 nM. How it is done:
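gcPBM on wild-type 36-bp genomic probes with two neighbouring ETS1 sites (4-24 bp apart). Recombinant human ETS1 (10 nM) was detected with anti-ETS1 antibody fluorescence. Values are medians over 3 replicate spots. The probes sit in constant array flanks that are not printed.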
In turn, GGACTTCCCAACTAGACAGACCAAATGAGGAAGTTG came in with an ETS1 binding intensity of 880.
Then TTACACTACTTCCGCCGCCTCACTTCCGGTGACGCG, with 34100.
CTGCTACAGGAAATCGCTTGTTATTTCCTGTAATGC: the ETS1 binding intensity was determined as 10900.
Next, ACCCCCTGGCGGATGCTGTGTGTTTCCTGTGCTTAG: 3420; CGTCACTTCCGGCGCCGCGTGAGGCCTTCCGGTGCC: 73900; GCCGAGGACACTTCCGCGGGCGGAACCTGCCGGCAC: 5200.
GAGGCGCTTCCTCAGTTGGACTCCACTTCCTCTCCG gave an ETS1 binding intensity of 4590.
Then TGATTTCCGCTTTCTCCCCAGTGATTGCTTCCTTCA, with 68300.
Then TGCGCATTTCCGCTCCTTGCCGGTTTTCCGGACCTC, with 36000; and TCAACATCCTGCTTCTCAGGGCACCACAGGAAATGT, with 36600.
Then CAACGGCAGCTTCCTGCGGCGCCGGAAACGCTTCAA, with 12100.
GAGACGGGACTTCCGGCTCCCGGGGAAGTCCCGCCC came in with an ETS1 binding intensity of 53500.
Next, GCGCCTGATTCACTTCCCTCTTCCGCTCTGAGGCGT: 4680; TATAAAACCATTTCCTTCTCTGGGAAATGAGATGTC: 3370; ACATAAGACATGAGGATGTCTTCCTGACTTGCGTCC: 208.
Then GGTCCGGAAGGGAGGAGAACACAAGCAGGATATAAC, with 860.
Next, GCACCAAGGGAAGTGGTTAAAACAGGAAGACCCGCT: 919; TGGTAACAGGCATTTCCGGTTTCCGGCCGGCTCCCT: 61800; CGCTGCTTCCGGGTCTCGGCAAGCACTTCCGGGGTG: 30400.
Turning to CTTCGCCTTCCGCTGTGAATAATAGCTTCCTGAGGC, the ETS1 binding intensity worked out at 10100.
As to CGGCCTCTTCCGCGAGCCCGCGCGCCGGAAGTGGAA, the ETS1 binding intensity amounted to 5440.
Then GCACCGGAAGTGACCGCCTCGCGGCTGCTTCCTCTC, with 57700; and ACTGCCTTCCTGGCCTGGTGGTGAGAGGAAGTCGGG, with 2260; and CGCCGCCGGAAGTGCCTGGCCTCACTTCCGGTCAGA, with 37200.
As for TGTGATTTTCCATCCTGCCATTTCCTGGCACCCAGA, the ETS1 binding intensity was found to be 4620.
As for CCTGAGTTTCCTTGTCTGGAGCTGCAGGATATTTGT, the ETS1 binding intensity is 800.
Next, CAAACACATCCTGTTTGCACTTGACTTCCTGTTTTG: 37400; AGCACTTCCTCAATTTCTGGCTCTACAGGATATTTC: 16100; GGAGGAGGCGGAGGAAACCCGGAAAAGGGGCCGCGC: 382.
As to AGACTTCCGTTCTGGCTCTCACTCTAGTTTCCTGGT, the ETS1 binding intensity came out at 67500.
Next, GGGGACCGGAAGCCAGCGGCAACAACTTCCGGCGGG: 23100; AGTCACACAGGAAATGGAGCCAGGGGATGTGCTCAA: 14800.
Then CCCACTTCCGGCAACAAGATAGAGCACTTCCGTCAA, with 77600; and ATTTTCGGTCTTCCGGTCAGCCGGAACCACTCACAC, with 29800; and GGAGCACTTCCGCTGGACGCACGCACTTCCGGCCCC, with 50800.
Sequence GCCGGCGAGCGGAAGAGGCTGCAGGAAGGCCGGCCC gave an ETS1 binding intensity of 3170.
Then CTGGGGGTCCGGATGCTTTGCGTTTCCCAGCAGTTG, with 1230; and TTCATTTCCGGCGGCGGAGGCGGCAGTTTCCTAAGC, with 73000.
Then GGTTGGTGATTGGCAGGATCCTGGTATCCGCTAACA, with 278; and AGATCGCTGGCTTCCTGTGTTTTTCCTGGACTCAGG, with 14800.
Then GCTCCGCCCCCGGAAGCCTCACTTCCGGGCGCGAGC, with 25300; and TCTACTTCCGGTTTGCCTGTGAATTCTTTCCTGGGC, with 153000; and TCGGGCCCTGGCTTCCGTCACTTCCGCCCGTGCCTG, with 14700.
On to CAGCACGACTTCCTGGAGCGGGCCGGAAGTGACAAC, for which the ETS1 binding intensity was 21000.
Sequence CAACTTGTCGGAGCGGAACTTCCGGCGTCCTCCCTG registered an ETS1 binding intensity of 22800.
ACAACTTCCTGTTACACAAGACAGGTATTTCCTCAT: the ETS1 binding intensity turned out to be 59800.
For TGAGGCGGTTTCCTCGGCGCCTTTTCCGGCAGCGGC, the ETS1 binding intensity stood at 1360.
Consider GCCCGAGCCGCTTCCGGGTACTTCCGGCGGCCGCGG, for which the ETS1 binding intensity was 39600.
The sequence GGCCGCTTCCGAGCGCCGCCAACCGCTTCCGGGTTC had an ETS1 binding intensity of 5250.
For the sequence TCAGTGGGCGGAAGAGGTGGCCCCGGATGCTGCGGC, the ETS1 binding intensity was found to be 1430.
On to CTCAACTTCCGGAGGCGGCAGACTTTTTCCGTCAAG, for which the ETS1 binding intensity amounted to 36700.
In the case of CAGACTTCCGGGGTCGAGAACTACAACTTCCGACTT, the ETS1 binding intensity was 61700.
Then GGCGGCGACGGAAGTGAAGTCACTTCCGGGCTGGGG, with 21300; and TGAATGCTGTCATTTCCGCTTCCGCCTCCTTCTTTC, with 26500.
In turn, GTAACAGGAAGAAAATAATTTACCACATCCTTTATT displayed an ETS1 binding intensity of 975.
In the case of TGCGGGGCGGAAGCCGGGGCGTGACTTCCGGCGCCG, the ETS1 binding intensity was determined as 11600.
GCGGTTACTTCCGGTCACTTTCGCCGGAACCTGACT: the ETS1 binding intensity came to 86200.
Regarding CTGGGCCCTTCCTGCCAGGTTGCACTTCCTGATAGC, the ETS1 binding intensity stood at 8540.
Next, GCACCCGGAAGCCGCTTGCGGGCTCCCGGAAGCGGC: 8720.
Next, CGGGCACTTCCGGCGCGAACCGCTACTTCCGGTGCG: 95900; AGCCCAAGCGCGGAAGAGGGCGGAAGGAGAACCCCT: 240.
For GGGTGCGGAAACGCGGCAGCCGCGGCCGGATGCTGC, the ETS1 binding intensity worked out at 2710.
Next, CCCGGTAGCCGCCGGAAAACTTCCGCCGAGACCGGA: 4420.
Next, GACACAACTTCCGGCTTCTGGCGGCGGAAGAGGACA: 90100; GCCGCGGCGGAAGAGGCTCGGGGAGGAAGTTATTTG: 1880.
Next, ATCTGCAGGATGTAAGAAGAATAGAAGGAAGCTGGG: 1930.
Sequence AGGCAGGAAGTACCGCCTGATGCTCAGCTTCCGCTG came in with an ETS1 binding intensity of 9880.
Next, AGCCTTTGTATTTCCTTTCAGAGGAAACCCCAATGC: 5570; CGTCCTGACTTCCGGGGCGGGACGGAAGAGCGGGCG: 25800.
Next, GCGCCGCCTCAGTTCCGCGGCTTCCGGCCACAGAGT: 8030.
For the sequence AGCACTTCCTGTTTGATCTCTATGATCCATCCTGTT, the ETS1 binding intensity was found to be 106000.
Then GGGCACTTCCGGGGCCGGCGCCCAGAGTTCCGGGAG, with 46800; and AAGGGAATCTGGGAAATGTAGTTTCCTGCAATCCAG, with 540.
GTTTTCAGTTGCCTTCCGGTTTCCTGCTGTGATAAC: the ETS1 binding intensity turned out to be 15800.
The sequence GGGCCTAGGAAATGCCGCACTACAACTTCCGTCGGG yielded an ETS1 binding intensity of 992.
In turn, CATCCTTGGCATTTCCTCTGAGGAAGCTCGCACCCC displayed an ETS1 binding intensity of 3550.
As to GAGGGTAACTTCCTGTTTCTGCCTTCCGGGTTTGAG, the ETS1 binding intensity was 47100.
Then CAGCTAGGCTTCCTTCTCCTCCCTTCCTGTGCCTCC, with 1100; and GCTGCAACTTCCGGTGCGCTAGCCGGAAACGCGGGT, with 78200; and TGAAACAGGAAGTCAGCTTCACAGCAGGAAGCAGAC, with 16400.
